Our source for the inhibition values is PubChem BioAssay AID624040 (The Scripps Research Institute Molecular Screening Center, 2012).

In all, about 360,000 compounds went through this assay and about 2,100 (0.58%) were called active. For the sample, actives were picked, then their nearest neighbours and some compounds at random. Unmarked numbers belong to inactive results.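 How the source made its calls: active means inhibition above a per-plate cutoff, the mean of that plate's test compounds plus 3 SD (cut at about 27% in these data); inactive means the rest.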

The term inhibition denotes the drop in the measured response relative to a control, in per cent.

Chain of Muscarinic acetylcholine receptor M5 (Homo sapiens) (P08912 whole entry, looked up): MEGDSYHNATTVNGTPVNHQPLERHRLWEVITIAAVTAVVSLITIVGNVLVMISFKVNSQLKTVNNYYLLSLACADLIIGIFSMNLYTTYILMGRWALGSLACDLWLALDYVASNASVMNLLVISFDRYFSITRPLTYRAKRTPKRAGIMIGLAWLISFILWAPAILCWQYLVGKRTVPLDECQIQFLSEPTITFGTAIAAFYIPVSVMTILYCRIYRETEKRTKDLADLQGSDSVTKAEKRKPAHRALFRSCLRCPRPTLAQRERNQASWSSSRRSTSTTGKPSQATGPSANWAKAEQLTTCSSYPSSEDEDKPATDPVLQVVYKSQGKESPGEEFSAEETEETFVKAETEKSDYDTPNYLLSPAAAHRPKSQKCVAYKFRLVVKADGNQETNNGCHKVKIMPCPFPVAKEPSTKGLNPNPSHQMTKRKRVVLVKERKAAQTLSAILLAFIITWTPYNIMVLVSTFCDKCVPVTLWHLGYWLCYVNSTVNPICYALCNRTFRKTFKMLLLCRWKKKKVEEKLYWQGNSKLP

This assay concerns the target Muscarinic acetylcholine receptor M5 (Homo sapiens) (UniProt P08912). Description: human M5 muscarinic receptor antagonists, primary screen, CHO cells, Fluo-8 calcium fluorescence (AID 624040).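 Further: 0% = acetylcholine EC80 with DMSO and 100% = DMSO without agonist.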 The note with it: CHO-hM5 cells, ACh EC80, at 3 µM, hits give high values.
Turning to `CCCCCc1c(-c2ccc(OC)c(OC)c2)ncn1CCc1ccccc1OC`, the inhibition was 15.1%.
With `COc1ccc(OCC(O)CNC(=O)Nc2ccc(Cl)cc2)cc1` (stereo not drawn), the inhibition is 12.7%.
With `O=C(COC(=O)c1cc(-c2cccs2)nn1-c1ccccc1)Nc1cc([N+](=O)[O-])ccc1Cl` the figure was 1.74%; with `COc1ccc2[nH]c(=O)c(CN(Cc3cccnc3)S(=O)(=O)c3ccccc3F)cc2c1`, 27.3% (active); with `COC(C/C=C/C(=O)[C@@H](C)OCc1ccccc1)OC`, 3.64%.
`CCN(CC(=O)Nc1ccccc1C(=O)NC1CC1)Cc1cccs1`: the inhibition is -5.91%.
With `Cc1nc(C)c(C(=O)N(c2ccc(C)c(C)c2)C(C(=O)NCc2ccco2)c2ccccc2)s1` (stereo not drawn) the figure was 2.62%; with `CCCCn1nnnc1C(c1ccccc1)N1CCN(c2ccccc2OC)CC1` (stereo not drawn), 2.03%; with `CC1(C)CC(N2CCN(C(c3ccccc3)c3ccccc3)CC2)=CC(=[N+]2CCCCC2)C1`, 31.9% (active).
As for `NC(=O)C1(N2CCCCC2)CCN(C2CC(=O)N(Cc3ccc(N4CCCC4=O)cc3)C2=O)CC1` (stereo not drawn), the figure is -5.49%; as for `O=C(NCc1ccccc1)C1CCCN(c2nc3ccsc3c(=O)s2)C1` (stereo not drawn), -8.79%; as for `CC1OC2C(OC1C)N(S(C)(=O)=O)CCN2S(C)(=O)=O` (stereo not drawn), -2.68%.
For `CCN1/C(=C\c2ccc3ccccc3[n+]2CC)Sc2cc(C)ccc21`, the inhibition is 48.1% (active).
Regarding `COc1ccc2c(c1)[C@H]1[C@H](CO2)[C@H](c2ccccc2)[C@]2(C)C(=O)Nc3cc(F)c(F)cc3C(=O)N12`, the inhibition is 11.7%.
With `COc1cccc(/C=C2\SC(=N)N(c3ccc(F)cc3)C2=O)c1`, the inhibition was 11%.
Consider `CSc1ncccc1C(=O)OCC(=O)N1CCOCC1`, for which the inhibition was -6.57%.
As for `O=C(CSc1nn(-c2ccc(F)cc2)c(=S)s1)NC1CCS(=O)(=O)C1` (stereo not drawn), the figure is 2.55%; as for `COC(=O)c1c(-c2cccs2)csc1NC(=O)CSc1ncnc2sc(C)c(C)c12`, -0.42%.
With `Cc1onc(-c2ccccc2)c1-c1nnc(COC(=O)c2ccc(N(C)C)cc2)o1` the figure was 66.8% (active).
With `O=C(CSc1nccn1-c1cccc(F)c1)NC1CCCC1` the figure was 0.21%; with `COc1ccc(C)cc1NC(=O)C(OC(=O)c1cccc(S(=O)(=O)N(C)c2ccccc2)c1)c1ccccc1` (stereo not drawn), -1.67%.
As for `CCc1ccccc1NC(=O)NCCN1CCCCC1`, the inhibition was -5.44%.
As for `O=C(Nc1ccc(OC(F)(F)F)cc1)c1ccc2c(c1)no[n+]2[O-]`, the figure is 28.2% (active).
With `CCC(C(=O)NC1CCCC1)N(C(=O)c1snc(C(N)=O)c1N)c1ccc2c(c1)OCCO2` (stereo not drawn) the figure was -5.82%.
As for `CCOC(=O)c1cccnc1NC(=O)c1ccncc1`, the figure is 4.86%.
Take `CC(=O)c1c(C)[nH]c(C(=O)COC(=O)c2cccc(S(=O)(=O)N(C)c3ccccc3)c2)c1C`: the inhibition was 74.2% (active).
As for `Cc1c(C)c(C)c(S(=O)(=O)N2CCC3(CC2)OCCO3)c(C)c1C`, the figure is 5.79%; as for `COc1ccc(NC(=O)c2sccc2SCC#N)cc1`, 2.72%.
As for `CCC(C(=O)OCCN(CC)CC)c1ccccc1` (stereo not drawn), the figure is 67.6% (active); as for `CC1=C(C(N)=O)C(c2sccc2C)n2nnnc2N1` (stereo not drawn), -6.06%; as for `N#Cc1c(NC(=O)c2ccc(N3CCOCC3)c([N+](=O)[O-])c2)sc2c1CCCC2`, 2.95%.
Turning to `O=C(NC(=S)Nc1ccc(Cl)cc1Cl)C1CC1`, the inhibition was 6.51%.
As for `CC(C)c1ccc(/C=C2\NC(=O)NC2=O)cc1`, the figure is -18.6%.
Take `Cc1cc2oc3ccc(NCCC4CCCN4C)cc3c(=O)c2cc1C` (stereo not drawn): the inhibition was 9.19%.
With `COCCn1nnnc1C(c1ccccc1Cl)N1CCN(c2ccccc2OC)CC1` (stereo not drawn) the figure was -11.5%.
Consider `C#Cc1ccc([C@@H]2C=C(C(=O)O)O[C@H](OCCCCO)C2)cc1`, for which the inhibition was 13.8%.
With `Cc1ccc(S(=O)(=O)n2oc(=O)c(C3CCCCC3)c2N)cc1` the figure was 33.2% (active); with `Cc1ccc(N2C(=O)C3C(c4ccccc4)(C2=O)C3(c2ccccc2)c2ccccc2)cc1` (stereo not drawn), 15.6%; with `CCCCC(C(=O)NC(C)(C)C)N(Cc1ccccc1)C(=O)c1snc(C(N)=O)c1N` (stereo not drawn), -2.14%.
Turning to `CCOc1ccc(CN(Cc2ccco2)S(=O)(=O)c2ccc(-n3cnnn3)c(OC)c2)cc1`, the inhibition was 4.28%.
As for `C=CCC1(CC=C)CCCN1C(=O)c1cc(COc2ccc(-n3cncn3)cc2)on1`, the figure is 41.9% (active); as for `FC(F)Oc1ccccc1NC(=S)Nc1cccc(Cl)c1Cl`, -7.36%; as for `Nc1nnc(SCC(=O)NC2CCCc3ccccc32)s1` (stereo not drawn), 2.63%.
With `CCOc1ccc(NC(=O)CSc2nc3ccccc3c(=O)n2Cc2cccs2)cc1` the figure was 8.62%; with `CCc1noc(C)c1C(=O)Oc1ccc(N(C)S(=O)(=O)c2ccc(C)c(C)c2)cc1`, 11.9%.
As for `Cc1cccc2cc3c(N)c(C(=O)N4CCCc5ccccc54)sc3nc12`, the figure is 28.3% (active); as for `N#C/C(=C\c1ccc(N2CCOCC2)o1)C(=O)N1CCOCC1`, 0.08%.
Turning to `CC(C)(C)NC(=O)CN(C(=O)c1ccc(Cl)nc1)c1cccc2ccccc12`, the inhibition is 0.44%.
With `CSc1ccccc1OCc1cc(C(=O)N2C[C@H]3CC[C@H]2C3)no1` the figure was 23.9%; with `Cc1ccc(C(=O)N2CC(=O)Nc3ccc(F)cc3C2c2ccc(F)cc2)cc1` (stereo not drawn), 11.2%.
With `COc1c(O)ccc2c1CN1CCc3cc4c(cc3C1C2)OCO4` (stereo not drawn), the inhibition is 4.81%.
With `CCCCCCC(O)(CCN1CCCCC1)c1ccccc1` (stereo not drawn) the figure was 97.8% (active).
`CCCn1nc(C(=O)N2CCCc3ccccc32)c2ccccc2c1=O`: the inhibition is 12.6%.
As for `N#Cc1c(-c2ccccc2)c(-c2ccccc2)n[nH]c1=O`, the figure is 31.9% (active).
With `CC(=O)N1CCN(Cc2cc(=O)oc3cc(C)ccc23)CC1` the figure was -1.45%; with `N#CCc1ccc(NC(=O)c2ccccc2C(=O)Nc2ccc(CC#N)cc2)cc1`, 2.31%.
`CC(=O)Nc1cccc(-c2ccnc3c2CC(C)(C(=O)NCc2ccccc2)O3)c1` (stereo not drawn): the inhibition was -11.6%.
Take `CN(C)C(=O)c1ccc2c(c1)C1C3CCC(C3)C1C(c1ccccc1)N2` (stereo not drawn): the inhibition was -2.46%.
